The results in this text go back to PubChem BioAssay (Tox21).

The structures appear in SMILES notation. Several values for one entry are separate records, joined by “and”; a condition that tells them apart may be missing. Equal values may be shown once. Results filed as inconclusive are left out. More than one record can exist for a structure, and the calls need not agree. Activity calls are given as the source filed them. Calls come from the whole dose curve; as a rule, active = well fitted curve in the direction sought with a large enough effect in the repeat runs; inconclusive = weak or mixed curves; inactive = no such curve, though single readings can be large; an effect the other way counts as inactive or inconclusive.

Experiment [1] in a line: qHTS assay to identify small molecule antagonists of the glucocorticoid receptor (GR) signaling pathway - cell viability counter screen (AID 720693). Note: nearly all actives have a fitted effect of over 55% in size. Background: In qHTS, concentration-response curves come from the screen itself.
Experiment [2] is described as follows: qHTS assay for identifying genotoxic compounds that show differential cytotoxicity against isogenic chicken DT40 cell lines with known DNA damage response pathways - wild type cell line (AID 743012). Note: nearly all actives have a fitted effect of over 60% in size. Note: potency is the fitted concentration of half-maximal effect. In a few lines:
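Wild type DT40, 300 cells/well, ~0.5 h settle at 37 C/5% CO2; compounds in DMSO added by pintool; 40 h at 37 C/5% CO2; CellTiter-Glo, 30 min RT; luminescence.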

A short description of experiment [3]: qHTS assay for identifying genotoxic compounds that show differential cytotoxicity against isogenic chicken DT40 cell lines with known DNA damage response pathways - Rev3 mutant cell line (AID 743014). Note: nearly all actives have a fitted effect of over 55% in size. Note: potency is the fitted concentration of half-maximal effect.
Experiment [4] in a line: qHTS assay for identifying genotoxic compounds that show differential cytotoxicity against isogenic chicken DT40 cell lines with known DNA damage response pathways - Rad54/Ku70 mutant cell line (AID 743015). Note: nearly all actives have a fitted effect of over 60% in size. Note: potency is the fitted concentration of half-maximal effect.
The nature of experiment [5]: qHTS assay to identify small molecule antagonists of the androgen receptor (AR) signaling pathway - cell viability counter screen (AID 743033; note: nearly all actives have a fitted effect of over 45% in size; note: potency is the fitted concentration of half-maximal effect).
Experiment [6] can be described thus: qHTS assay to identify small molecule antagonists of the androgen receptor (AR) signaling pathway using the MDA cell line - cell viability counter screen (AID 743041; note: nearly all actives have a fitted effect of over 45% in size). In a few lines:
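MDA-kb2 AR-luc human breast carcinoma cells (MMTV-luciferase, AR/GR responsive) were treated with compounds plus R1881 agonist for 16 h at 37 °C. Viability was read as CellTiter-Fluor fluorescence in the same wells as the reporter assay.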

On to `O=C1NC(=O)c2cccc3cccc1c23`, for which the Potency entry in experiment [1], in experiment [2], in experiment [3], in experiment [5] and in experiment [6] was “inactive” throughout. In addition, in experiment [4], the Potency is 48.6 µM (active).

As for `COC(OC)OC`, the Potency entry in experiment [1], in experiment [2], in experiment [3], in experiment [4], in experiment [5] and in experiment [6] was “inactive” in each case.

With `CCCCC(CC)COS(=O)(=O)O` (configuration not stated), the Potency entry in experiment [1], in experiment [2], in experiment [3], in experiment [4], in experiment [5] and in experiment [6] was “inactive” in each case.

As for `CCCCCCCCCCCCCCN(C)C`, the Potency result in experiment [1], in experiment [2], in experiment [3], in experiment [4], in experiment [5] and in experiment [6] was “inactive” in each case.

As to `O=c1[nH][nH]c(=O)c2cc([N+](=O)[O-])ccc12`, the Potency result in experiment [1], in experiment [2], in experiment [3], in experiment [4], in experiment [5] and in experiment [6] was “inactive” in each case.

For the compound `Cc1cccc2sc(N)nc12`, the Potency entry in experiment [1], in experiment [2], in experiment [3], in experiment [4], in experiment [5] and in experiment [6] was “inactive” in each case.

On to `CC[C@H]1OC(=O)[C@H](C)[C@@H](O[C@H]2C[C@@](C)(OC)[C@@H](O)[C@H](C)O2)[C@H](C)[C@@H](O[C@@H]2O[C@H](C)C[C@H](N(C)C)[C@H]2O)[C@](C)(O)C[C@@H](C)C(=O)[C@H](C)[C@@H](O)[C@]1(C)O`, for which the Potency result in experiment [1], in experiment [2], in experiment [3], in experiment [4], in experiment [5] and in experiment [6] was “inactive” throughout.

In the case of `COc1ccc(C(=O)NCc2ccc(OCCN(C)C)cc2)cc1OC`, the Potency entry in experiment [1], in experiment [2], in experiment [3], in experiment [4], in experiment [5] and in experiment [6] was “inactive” each time.

As to `CCC(=O)OCc1ccc(OC)cc1`, the Potency result in experiment [1], in experiment [2], in experiment [3], in experiment [4], in experiment [5] and in experiment [6] was “inactive” each time.

For `CCOC(=O)C(C)O` (configuration not stated), the Potency entry in experiment [1], in experiment [2], in experiment [3], in experiment [4], in experiment [5] and in experiment [6] was “inactive” each time.

Regarding `c1ccc2sc(SSc3nc4ccccc4s3)nc2c1`, the Potency result in experiment [1], in experiment [2], in experiment [3], in experiment [4], in experiment [5] and in experiment [6] was “inactive” in each case.

On to `NC(=O)c1ccccc1[N+](=O)[O-]`, for which the Potency result in experiment [1], in experiment [2], in experiment [3], in experiment [4], in experiment [5] and in experiment [6] was “inactive” each time.

Turning to `O=c1[nH]c2cc(C(F)(F)F)c(N3CCOCC3)cc2n(CP(=O)(O)O)c1=O`, the Potency entry in experiment [1], in experiment [2], in experiment [3], in experiment [4], in experiment [5] and in experiment [6] was “inactive” each time.

As for `CCN(CC)CCNC(=O)c1cc(Cl)c(N)cc1OC`, the Potency entry in experiment [1], in experiment [2], in experiment [3], in experiment [4], in experiment [5] and in experiment [6] was “inactive” each time.

With `COc1cc(NCc2ccc3nc(N)nc(N)c3c2C)cc(OC)c1OC`, the Potency entry in experiment [1] and in experiment [6] was “inactive” throughout. The Potency in experiment [2] was 0.133 µM (active); in experiment [3] it was 0.15 µM (active); in experiment [4], 0.266 µM (active); in experiment [5], 0.674 µM (active).

As for `COc1ccc(N)c([N+](=O)[O-])c1`, the Potency result in experiment [1], in experiment [2], in experiment [3], in experiment [4], in experiment [5] and in experiment [6] was “inactive” in each case.

Turning to `CSSc1ccoc1C`, the Potency result in experiment [1], in experiment [5] and in experiment [6] was “inactive” throughout. Moreover, the Potency was 19.2 µM (active) in experiment [2], 34.2 µM (active) in experiment [3] and 19.2 µM (active) in experiment [4].

As to `C/C(C=O)=C\c1ccccc1`, the Potency result in experiment [1], in experiment [2], in experiment [3], in experiment [4], in experiment [5] and in experiment [6] was “inactive” throughout.

As to `CN=C(N)NC(=O)Nc1c(C)cccc1C`, the Potency result in experiment [1], in experiment [2], in experiment [3], in experiment [4], in experiment [5] and in experiment [6] was “inactive” throughout.

In the case of `O=C(O)CN1C(=O)c2cccc3cccc(c23)C1=O`, the Potency entry in experiment [1], in experiment [2], in experiment [3], in experiment [4], in experiment [5] and in experiment [6] was “inactive” throughout.

On to `CCCc1nc2c(C)cc(-c3nc4ccccc4n3C)cc2n1Cc1ccc(-c2ccccc2C(=O)O)cc1`, for which the Potency entry in experiment [1], in experiment [2], in experiment [3], in experiment [4], in experiment [5] and in experiment [6] was “inactive” in each case.

For `O=C(O)CO`, the Potency entry in experiment [1], in experiment [2], in experiment [3], in experiment [4], in experiment [5] and in experiment [6] was “inactive” throughout.

`Cc1cc([N+](=O)[O-])ccc1N`: the Potency result in experiment [1], in experiment [2], in experiment [3], in experiment [4], in experiment [5] and in experiment [6] was “inactive” in each case.

On to `CC(=O)N[C@@H](Cc1ccc(O)cc1)C(=O)O`, for which the Potency entry in experiment [1], in experiment [2], in experiment [3], in experiment [4], in experiment [5] and in experiment [6] was “inactive” in each case.

For `CC(CN(CCN(CC(C)OCCO)CC(C)OCCO)CC(C)OCCO)OCCO` (configuration not stated), the Potency result in experiment [1], in experiment [5] and in experiment [6] was “inactive” throughout. In addition, the results for the Potency in experiment [2], in experiment [3] and in experiment [4] were 18.6 µM (active), 10.5 µM (active) and 20.9 µM (active), respectively.

For `O=C(O)c1cccc(Oc2ccccc2)c1`, the Potency result in experiment [1], in experiment [2], in experiment [3], in experiment [4], in experiment [5] and in experiment [6] was “inactive” each time.

As to `CC1CCCO1` (configuration not stated), the Potency entry in experiment [1], in experiment [2], in experiment [3], in experiment [4], in experiment [5] and in experiment [6] was “inactive” each time.

On to `N[C@@H](Cc1cc(I)c(O)c(I)c1)C(=O)O`, for which the Potency entry in experiment [1], in experiment [2], in experiment [3], in experiment [4], in experiment [5] and in experiment [6] was “inactive” throughout.

In the case of `C[C@@H]1[C@H](O)[C@@H](C)/C=C/C=C\C=C\C=C\C=C\C=C\C=C\[C@H](O[C@@H]2O[C@H](C)[C@@H](O)[C@H](N)[C@@H]2O)C[C@@H]2O[C@](O)(C[C@@H](O)C[C@@H](O)[C@H](O)CC[C@@H](O)C[C@@H](O)CC(=O)O[C@H]1C)C[C@H](O)[C@H]2C(=O)O` (stereo in doubt), the Potency entry in experiment [1], in experiment [2], in experiment [3], in experiment [5] and in experiment [6] was “inactive” throughout. The Potency entry in experiment [4] was “inactive and 61.1 µM (active)”.

Turning to `O=C(Nc1ccc(C(=O)O)c(O)c1)c1ccccc1`, the Potency result in experiment [1], in experiment [2], in experiment [3], in experiment [4], in experiment [5] and in experiment [6] was “inactive” in each case.

As to `CCCCCCCCCCCCCCCC(=O)OCC`, the Potency entry in experiment [1], in experiment [2], in experiment [3], in experiment [4], in experiment [5] and in experiment [6] was “inactive” throughout.

Take `CCCCCCCCCCCCCCCCCC(=O)OCC(CC)CCCC` (configuration not stated): the Potency entry in experiment [1], in experiment [2], in experiment [3], in experiment [4], in experiment [5] and in experiment [6] was “inactive” each time.
